The list is not random: actives were taken first. Their share in the collection is about 11%.
HPGD inh: HPGD (human) dehydrogenase inhibition; purified HPGD, NADH fluorescence kinetic, PGE2 substrate; Potency, µM, inactives show at the highest dose activity change, negative = inhibition, actives largely listed as inhibitors; 150,000 compounds, 4.3% hits; note: potency is the fitted concentration of half-maximal effect
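NADH formation kinetics: reaction with 30 uM PGE2 and 1 mM NAD+ (final), 20 nM enzyme, Tris-HCl pH 8 with Tween 20, after 15 min compound preincubation at room temperature. Fluorescence change, last versus first of five reads.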
IMPase Li cell: cell-permeable IMPase inhibitors with lithium potentiation; CHO-M1 cells, IP1 TR-FRET (IP-One), carbachol + lithium; Potency, µM (doses to about 59.4 µM), for the others: top-dose activity, negative = IMPase inhibition, actives largely listed as inhibitors; 210,000 compounds, 0.35% hits; AID 1457; active = well fitted curve in the direction sought with a large enough effect; inconclusive = small, poorly fitted or top-dose-only effect, or another doubt; inactive = no such curve, though single readings can be large; an effect the other way counts as inactive or inconclusive;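 note: IP1 builds up when IMPase is blocked and the TR-FRET signal falls; potency is the fitted concentration of half-maximal effect; plate controls were basal vehicle for no effect and high inhibitor control for full effect; nearly all actives have a fitted effect of over 50% in size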
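Steps: plate 2000 CHO-M1 cells per well and culture 16–30 h; add compound and lithium; incubate 30 min, 37C; add d2-IP1 tracer and Eu cryptate anti-IP1 antibody in lysis buffer; read after 10 min at room temperature.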
PNC assembly inh: blocks assembly of the perinucleolar compartment. PC3M PTB-GFP, PNC prevalence imaging, 16 h; hits give low values. activity change (PNC), negative = inhibition, % at 10 µM. 140,000 compounds, 3.1% hits. AID 2417;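 active = readout at or below -70, meaning at least 70% loss of cells showing the perinucleolar compartment, a nuclear body marking cancer cells; inconclusive = readout between -30 and a set limit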;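 note: plate controls were DMSO wells for no effect and camptothecin positive control wells for full effect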
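Compounds are pinned in duplicate onto adhered PC3M cells stably expressing GFP-tagged PTB and incubated 16 h at 37 C. Cells are then fixed, nuclei stained with Hoechst, and PNC-positive cells counted.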
IMPase cell inh: cell-permeable inhibitors of inositol monophosphatase (IMPase) | CHO-M1 cells, IP1 accumulation, HTRF TR-FRET ratio | 120,000 tested, under 10 active | inhibition (IP1 accumulation), % at 46.1 µM | AID 901 | P97697; active = well fitted curve in the direction sought with a large enough effect in the signal ratio, not every such curve was filed as active; inconclusive = small, poorly fitted or top-dose-only effect, or a change in a side signal; inactive = no such curve, though single readings can be large or run the other way; the % refers to the signal ratio;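 note: cells stimulated with carbachol in lithium chloride buffer; plate controls were DMSO basal wells for no effect and reference inhibitor wells for full effect; higher means more IMPase inhibition seen as more IP1 and lower FRET ratio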
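Carbachol-driven Gq signalling in CHO-M1 cells (2000/well) generates IP1. Compounds that block IMPase raise IP1 and so reduce the FRET signal from Eu-anti-IP1 and d2-IP1 after a 10 min room-temperature lysis.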
ALDH1A1 inh: blocks purified human ALDH1A1 activity; Purified ALDH1A1, NADH fluorescence, propionaldehyde substrate; P00352; 220,000 compounds, 7.3% hits; Potency, µM (highest dose often 75.3 µM), for inactives: top-dose activity, negative = inhibition, actives largely listed as inhibitors;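 note: potency is the fitted concentration of half-maximal effect; plate controls were no enzyme wells and a reference inhibitor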
Target sequence (P00352 whole entry, looked up): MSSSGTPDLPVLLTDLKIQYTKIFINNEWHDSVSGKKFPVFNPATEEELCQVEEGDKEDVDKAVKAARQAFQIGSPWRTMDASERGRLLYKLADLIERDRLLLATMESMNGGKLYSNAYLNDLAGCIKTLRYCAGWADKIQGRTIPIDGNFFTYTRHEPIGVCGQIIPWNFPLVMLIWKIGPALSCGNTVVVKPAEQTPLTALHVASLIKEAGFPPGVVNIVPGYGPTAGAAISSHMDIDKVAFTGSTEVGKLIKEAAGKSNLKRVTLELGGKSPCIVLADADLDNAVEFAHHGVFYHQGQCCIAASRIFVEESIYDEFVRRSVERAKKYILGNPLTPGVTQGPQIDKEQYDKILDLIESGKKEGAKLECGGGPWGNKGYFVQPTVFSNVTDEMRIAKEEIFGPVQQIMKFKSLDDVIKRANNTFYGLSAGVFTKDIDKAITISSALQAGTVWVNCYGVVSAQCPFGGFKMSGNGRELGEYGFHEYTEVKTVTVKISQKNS
NPSR antag: neuropeptide S receptor (human) antagonism, cAMP. Q6W5P4. CHO-NPSR cells, cAMP TR-FRET, antagonist mode. Potency, µM (doses to about 38.3 µM), for inactives: at the highest dose activity change, negative = inhibition, usual class: inhibitors. 220,000 compounds, 1% hits. AID 1461; active = well fitted curve in the direction sought with a large enough effect; inconclusive = small, poorly fitted or top-dose-only effect, or another doubt; inactive = no such curve, though single readings can be large; an effect the other way counts as inactive or inconclusive; note: potency is the fitted concentration of half-maximal effect; nearly all actives have a fitted effect of over 50% in size
* hit, by the source's call; ? = inconclusive; · = not tested or not shown; [ ] = remark or other dose. Unless noted, calls come from the whole dose curve; as a rule, active = well fitted inhibition curve with a large enough effect (not every such curve was filed as active); inconclusive = small, poorly fitted or top-dose-only effect, or another doubt; inactive = no such curve, though single readings can be large or run the other way. Unless noted, % is set by controls: 0 for no effect and ±100 for the full control effect.

SMILES	HPGD inh	IMPase Li cell	PNC assembly inh	IMPase cell inh	ALDH1A1 inh	NPSR antag
Cc1c([N+](=O)[O-])cc(C(=O)Nc2ccc(Cc3ccncc3)cc2)cc1[N+](=O)[O-]	-9.7%	0.7%	-1.4	·	14.3%	-0.3%
CC(=C\c1ccccc1)/C=C1/SC(=O)N(CCCC(=O)Nc2ccc(C(=O)O)cc2)C1=O	·	1.1%	·	·	-13.4%	-33.8%
O=P(c1ccccc1)(c1ccccc1)c1nc(-c2ccccc2)oc1N1CCOCC1	·	·	·	·	·	-8.5%
Cc1cccc(NC(=O)Nc2ccc(Oc3c(F)c(F)c(F)c(F)c3F)cc2)c1	-6.3%	2.0%[38.3 µM]	-5.9	4.2	-1.6%	-8.2%[46.1 µM]
CCCCCCN1CC(O)=C(c2nc3ccccc3[nH]2)C1=N	·	·	44.4	-4.9	4.3%	-9.8%[46.1 µM]
O=C(Cc1cccs1)Nc1ccc(S(=O)(=O)N2CCCC2)cc1	·	7.2%	·	·	12.6µM*	-10.4%
CCOC(=O)CSc1nc2c(c(=O)[nH]c(=O)n2C)n1CCc1ccccc1	-11.8%	10.1%[38.3 µM]	?	-1.3	?	-7.2%[46.1 µM]
Cc1cccc(NC(=O)C2CCN(S(=O)(=O)c3cccs3)CC2)n1	-2.6%	0.1%	-16.1	6.0	10.6%	-1.0%[46.1 µM]
O=C(NNC(=S)Nc1ccc(F)cc1)C1CC1c1ccc(Cl)cc1 (configuration not stated)	15.8µM*	10.7%	-18.0	·	0.6%	3.9%
COc1ccccc1NC(=O)/C(C#N)=C/c1c(C)nn(-c2ccc(F)cc2)c1Cl	0.2%	7.1%	-18.8	·	8.3%	-3.6%
O=C(CSc1nc(-c2ccc(F)cc2)cs1)N1CCOCC1	-20.2%	16.3%[38.3 µM]	15.8	-4.3	?	-9.5%[46.1 µM]
Cc1nc2nc(CCc3ccccc3)nn2c(C)c1Cl	0.1%	11.4%[38.3 µM]	-4.7	2.2	-7.7%	-15.2%[46.1 µM]
CCn1cc(C(=O)NC(C)C2CC3CCC2C3)cn1 (configuration not stated)	-19.8%	-2.4%	-27.2	·	10.4%	5.0%
N#C/C(=C\c1ccc(O)cc1)C(=O)N1CCCC1	·	·	·	·	?	-8.1%
O=[N+]([O-])c1ccc(N=Cc2ccc(Br)c([N+](=O)[O-])c2)cc1	-16.9%	-10.3%	15.0	·	7.94µM*	-2.9%
O=C(C/C(=N/O)c1ccccc1O)C(F)F	15.8µM*	-0.5%[38.3 µM]	7.4	4.1	7.3%	7.2%[46.1 µM]
CCn1c(CNc2cccc(Cl)c2)nnc1SCC(=O)OC1CCCCC1	28.2µM*	23.6%[38.3 µM]	45.0	17.3	?	-23.3%[46.1 µM]
Cc1ccc(Nc2nnc(-c3ccc4c(c3)OCO4)o2)c(C)c1	?	3.0%	·	·	18.9µM*	7.6%
CCCCC(=O)Nc1ccc(C(=O)N2CCCC(C(=O)OCC)C2)cc1 (configuration not stated)	14.1µM*	15.7%[38.3 µM]	30.7	-6.3	?	13.2%[46.1 µM]
COc1cc2c(cc1NC(=O)c1cccc(S(=O)(=O)N(C)C)c1)oc1ccccc12	?	-4.3%	-107.1*	·	?	-20.0%
COc1cccc2c1OC1(C)CC2N(C(=O)c2ccco2)C(=S)N1c1ccc(F)cc1 (configuration not stated)	1.3%	4.8%[38.3 µM]	?	4.8	9.4%	-14.4%[46.1 µM]
COc1cc(/C=N/NC(=O)CCN2CCN(c3ccccc3)CC2)cc(OC)c1OC	-11.8%	2.0%	-86.3*	·	-10.7%	6.3%
CC(=O)Nc1ccc(NC(=O)CSc2nnc3c4ccccc4n(C)c3n2)cc1	·	4.4%	·	·	6.3%	-2.3%
Cc1ccc(NC(=O)CNc2ccc(OC(C)C)cc2)cc1	-8.4%	44.4%[38.3 µM]	15.7	6.0	7.08µM*	-11.1%[46.1 µM]
CNC(=O)c1sc(=S)n(-c2ccc(OC)cc2)c1N	·	-2.2%	·	·	-3.0%	1.5%
O=C1ON=C(c2ccc(Cl)cc2)/C1=C/c1ccc(O)cc1	·	16.4%	·	·	12.6µM*	6.31µM*
O=C(COC(=O)CCSc1ccccc1)NCc1ccccc1Cl	17.8µM*	-2.6%	29.2	14.8	7.0%	7.7%
O=C(COC(=O)CNS(=O)(=O)/C=C/c1ccccc1)NC1CCS(=O)(=O)C1 (configuration not stated)	-11.3%	17.1%[38.3 µM]	-21.7	-2.4	?	-12.7%[46.1 µM]

Assay outcomes: PubChem, National Center for Advancing Translational Sciences (NCATS)
